Results: PubChem BioAssay AID588795 (National Center for Advancing Translational Sciences (NCATS), 2011)
Values joined by “and” are separate entries in the source; they are usually repeats but may differ in a detail not shown here. Equal values may be shown once. Hit rate of the full screen: of about 390,000 compounds, about 1,400 (0.36%) were called active. Where a call stands in place of a potency, no number is given. Inconclusive results (about 2%) are left out. The sample holds actives, similar compounds and a random draw of the others, so the mix is not that of the screen. Calls follow the shape of the dose curve; as a rule, active = well fitted inhibition curve with a large enough effect; inconclusive = small, poorly fitted or top-dose-only effect; inactive = no such curve, though single readings can be large or run the other way.

target: Flap endonuclease 1 (Homo sapiens) (UniProt P39748); experiment: qHTS Assay for the Inhibitors of Human Flap endonuclease 1 (FEN1).; also: nearly all actives have a fitted effect of over 65% in size; conditions: Recombinant FEN1 flap cleavage, fluorescence, 15 min; series mostly up to 114 µM
Sequence (P39748 whole entry, looked up): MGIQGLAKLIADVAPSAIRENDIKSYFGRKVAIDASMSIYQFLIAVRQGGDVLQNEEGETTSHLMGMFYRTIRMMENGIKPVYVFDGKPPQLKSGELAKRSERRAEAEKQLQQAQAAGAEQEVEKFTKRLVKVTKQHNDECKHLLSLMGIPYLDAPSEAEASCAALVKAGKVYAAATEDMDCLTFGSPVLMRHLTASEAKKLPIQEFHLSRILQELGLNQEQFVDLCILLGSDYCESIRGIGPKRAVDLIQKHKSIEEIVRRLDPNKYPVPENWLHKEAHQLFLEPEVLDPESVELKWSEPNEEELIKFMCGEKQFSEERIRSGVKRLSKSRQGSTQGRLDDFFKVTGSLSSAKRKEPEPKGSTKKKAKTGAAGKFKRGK
Outline: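 In this screen, 50 nM flap DNA substrate was added to 10 nM FEN1 pretreated with compound for 15 min at room temperature; cleavage was followed with reads at 0 and 15 min, and Hill fitting gave concentration–response parameters.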
Potency is read from the fitted curve at half-maximal effect.

SMILES	Potency
COc1cccc2sc3cc(NCC[C@@H]4CCCN4C)ccc3c(=O)c12	50.1 µM (active)
CN1CCN(c2oc(-c3ccc(COc4ccc(Cl)cc4)o3)nc2C#N)CC1	inactive
CC1=NN(c2ccc(Cl)c(C(=O)O)c2)C(=O)/C1=C/c1ccc(-c2ccccc2[N+](=O)[O-])o1	28.2 µM (active)
Cc1ccc(-c2cc(N)n(Cc3cccc(Cl)c3)n2)cc1	inactive
CCN(CC)/[N+]([O-])=N/OCOC(=O)Cc1c(C)n(C(=O)c2ccc(Cl)cc2)c2ccc(OC)cc12	inactive
CC1CC(C)CN(c2oc(-c3ccc(OCc4ccc(Cl)cc4)cc3)nc2C#N)C1 (stereo not drawn)	inactive
CN=C1S/C(=C\c2c(OC)cc(OC)cc2OC)C(=O)N1C	inactive
CCOc1cccc2c1N[C@@H](c1ccc(C(=O)O)cc1)[C@H]1CC=C[C@@H]21	14.1 µM (active)
O=C1c2ccccc2C(=O)N1c1ccc(S(=O)(=O)N2CCOCC2)c2ccccc12	inactive
COc1c(O)cc2oc(-c3ccc(O)c(O)c3)cc(=O)c2c1O	17.8 µM (active)
Cc1ccc(-c2nnc(Nc3ccc(C(=O)N(C)C)cc3)c3ccccc23)cc1S(N)(=O)=O	inactive
O=C(COC(=O)c1ccc(O)cc1O)NC(=O)c1ccccc1	inactive
CCCCNC(=O)Cn1c(SCc2cccc(Cl)c2)nc2ccncc21	inactive
N#Cc1ccc[n+](CC(=O)c2ccc(O)c(O)c2)c1	2 µM (active)
CCCC(=O)N1CCN(c2nc3c(OC)ccc(C)c3s2)CC1	inactive
CN(C)c1cccc2ccccc12	inactive
COc1ccccc1CNC(=O)C(=O)NCC(c1ccco1)S(=O)(=O)c1ccc(F)cc1 (stereo not drawn)	inactive
O=C1O/C(=C\c2ccc(O)cc2)C(O)=C1c1ccc(O)cc1	inactive
CN(CCOc1ccccc1)C(=O)c1cc(-c2ccco2)nc2ccccc12	inactive
COc1ccc(/C=C/c2ccnc3ccccc23)cc1OC	inactive

SMILES	Potency
Cc1cccc(C2CC(=O)Oc3c2c(=O)n(C)c2ccccc32)c1 (stereo not drawn)	inactive
COc1cc2nc(C#Cc3nc4cc(OC)c(OC)cc4[nH]3)[nH]c2cc1OC	inactive
COc1cccc(OC)c1C(=O)Nc1ccc2c(c1)n(C)c(=O)n2C	inactive
CC[n+]1cc(C)ccc1/C=C/c1ccc(N(C)C)cc1	inactive
Cc1cccc(NC(=O)COC(=O)c2ccccc2OCc2cccc(Br)c2)c1	inactive
CN(C)c1ccc(/C=C/c2sc3ccccc3[n+]2C)cc1	50.1 µM (active)
CCN(CC)N=Nc1cccc(NC(C)=O)c1	89.1 µM (active)
COc1ccc(OC)c(NC(=O)C2CCCN(S(=O)(=O)c3ccc4c(c3)CCCC(=O)N4)C2)c1 (stereo not drawn)	inactive
O=c1[nH]c2ccccc2n2c(-c3ccccc3)nnc12	79.4 µM (active) and 20 µM (active)
Fc1ccc(-c2ccc(NCCN3CCOCC3)nn2)cc1	inactive
C/C=C/NNC(=O)Cc1ccc(OC)cc1	inactive
COc1cc2nc(N3CCCN(C)CC3)nc(NC(C)C)c2cc1OC	inactive
COc1cc(OC)c(OC)cc1/C=C1\C=Cc2ccccc21	inactive
CC(C)(C(=O)NO)c1ccccc1	inactive
CCCCCCC1(C)NC(c2ccc3c(c2)OCO3)=CC(c2ccccc2O)N1 (stereo not drawn)	inactive
Brc1nc2ncnc(NCc3ccco3)c2[nH]1	inactive
Cc1ccc(-c2nnc(SCC(=O)NCc3ccccc3)nc2-c2ccc(C)cc2)cc1	inactive
CC1(OC(=O)C2CCCC2)C(=O)C=C2C=C(c3ccc(C#N)cc3)OC=C2C1=O (stereo not drawn)	20 µM (active)
CCc1ccc(OCCCn2c(CCCNC(=O)C3CCCCC3)nc3ccccc32)cc1	inactive
CC(C)(C)c1ccc(S(=O)(=O)Nc2ccc(O)c(Sc3nc4ccccc4s3)c2)cc1	inactive

SMILES	Potency
Cc1ccc(C=O)cc1Cl	inactive
CCOc1ccc(NC(=O)c2ncoc2-c2ccco2)cc1	inactive
CN(C)C1=C2C=CC=CC2/C(=C2/C=Cc3ccccc32)C=C1 (stereo not drawn)	inactive
Cc1ccc(/C=C(\C#N)C(=O)Nc2cc(C)ccc2C)cc1	inactive
COc1ccc(Cn2c(=O)[nH]c3cc(C(=O)N4CCN(C(=O)c5ccco5)CC4)ccc3c2=O)cc1	inactive
O=C(NCCSc1ccccc1)c1ccco1	inactive
CN(C)c1ccc(/C=C/c2sc3ccccc3[n+]2CCCCBr)cc1	50.1 µM (active)
Cc1cccc(OP(=O)(Nc2c(C)n(C)n(-c3ccccc3)c2=O)Oc2cccc(C)c2)c1	inactive
O=C(NCCc1ccccc1)c1ccc2c(c1)N(Cc1ccccc1)C(=O)c1ccccc1S2(=O)=O	inactive
Brc1cccc[n+]1Cc1cccc(C[n+]2ccccc2Br)c1	inactive
CCOC(=O)COc1cc(OCC(=O)OCC)c2c(=O)cc(-c3ccccc3)oc2c1	inactive
CC(C)(C)c1ccc(C(=O)C[N+]2(C)CCCc3ccccc32)cc1 (stereo not drawn)	inactive
COC(=O)c1ccc2c(c1)N(CC(=O)Nc1ccc(C)c(C)c1)C(=O)c1ccccc1S2	inactive
CCOC(=O)c1ccc(CS(=O)c2ccc(Cl)cc2)o1 (stereo not drawn)	inactive
COC(=O)c1ccccc1NS(=O)(=O)c1ccc2[nH]c(=O)[nH]c2c1	inactive
O=[N+]([O-])c1ccc(/C=C/c2ccc3cccnc3c2)cc1	inactive
CCOC(=O)c1c(Cc2ccc(Cl)cc2)c[nH]c1C	89.1 µM (active)
COc1ccc(Cc2nnc(NC(=O)Cc3cccs3)s2)cc1	56.2 µM (active)
